# In the library only some 11% were active in any assay of this set; here they are far more common.
# 3T3 cytotox = kills NIH 3T3 cells. AID 1345082. NIH 3T3 viability, CellTiter-Glo ATP luminescence, 48-72 h. Potency, µM (doses to about 96.7 µM), without a hit: top-dose activity change, negative = cytotoxicity, hits mostly inhibitors. 4.3% of 94,000 active; also: nearly all actives have a fitted effect of over 55% in size
#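 Mouse fibroblast NIH 3T3 cells, 400 per well, received compound via pintool and were incubated for 48 or 72 hr prior to CellTiter-Glo ATP luminescence measurement.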
# hNpr1 antagonist = human Npr1 receptor antagonism | P16066 | HEK293 hNpr1 GloSensor cGMP, ANP-stimulated luminescence | Potency, µM (top dose mostly 46.3 µM), without a hit: top-dose activity change, negative = inhibition, most hits filed as inhibitors | 1.6% of 76,000 active | AID 1347048; calls by dose curve; also: nearly all actives have a fitted effect of over 60% in size
# Target sequence (P16066 whole entry, looked up): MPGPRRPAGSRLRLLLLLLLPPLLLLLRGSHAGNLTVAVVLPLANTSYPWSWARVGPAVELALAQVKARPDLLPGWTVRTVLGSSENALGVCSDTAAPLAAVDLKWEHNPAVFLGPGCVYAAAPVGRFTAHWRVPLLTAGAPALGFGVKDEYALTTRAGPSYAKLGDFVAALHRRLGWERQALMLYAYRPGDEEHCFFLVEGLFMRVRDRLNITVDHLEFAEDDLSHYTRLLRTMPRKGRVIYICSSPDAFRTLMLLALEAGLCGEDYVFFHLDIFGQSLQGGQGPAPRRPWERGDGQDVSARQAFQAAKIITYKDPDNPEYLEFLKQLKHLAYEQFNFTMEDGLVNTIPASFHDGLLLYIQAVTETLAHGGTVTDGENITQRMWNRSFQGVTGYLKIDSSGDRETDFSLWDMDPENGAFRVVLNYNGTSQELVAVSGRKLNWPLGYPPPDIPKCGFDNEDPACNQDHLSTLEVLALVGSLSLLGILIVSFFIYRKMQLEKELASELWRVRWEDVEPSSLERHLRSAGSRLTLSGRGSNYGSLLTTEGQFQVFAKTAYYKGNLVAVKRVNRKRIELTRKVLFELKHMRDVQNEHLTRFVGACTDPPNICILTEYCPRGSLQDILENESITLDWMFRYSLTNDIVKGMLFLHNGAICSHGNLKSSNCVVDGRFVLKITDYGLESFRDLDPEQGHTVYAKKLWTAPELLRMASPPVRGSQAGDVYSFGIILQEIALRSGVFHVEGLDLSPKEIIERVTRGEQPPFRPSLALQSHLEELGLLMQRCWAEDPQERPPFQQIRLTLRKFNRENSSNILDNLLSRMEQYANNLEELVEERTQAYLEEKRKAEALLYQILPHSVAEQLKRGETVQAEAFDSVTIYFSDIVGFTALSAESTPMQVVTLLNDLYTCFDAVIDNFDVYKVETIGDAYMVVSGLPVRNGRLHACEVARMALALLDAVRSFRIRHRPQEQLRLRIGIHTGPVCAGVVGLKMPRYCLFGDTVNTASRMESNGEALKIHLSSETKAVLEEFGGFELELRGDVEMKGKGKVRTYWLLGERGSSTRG
#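 Compound pre-incubated 30 min at room temperature on GloSensor-loaded HEK293 cells stably carrying hNpr1 and the pGS-40F cGMP biosensor. Stimulation uses hNppA at 0.1 nM final; luminescence is taken at baseline and 20 min post-agonist.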
# HEK cytotox = HEK 293 cell cytotoxicity; 6.6% of 94,000 active; HEK 293 viability, ATP luminescence (CellTiter-Glo), 48-72 h; Potency, µM (titrated, usually from 115 µM), inactives show top-dose activity change, negative = cytotoxicity, most hits filed as inhibitors; also: nearly all actives have a fitted effect of over 60% in size
#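 Pintool-delivered compounds were incubated with HEK 293 cells (250 cells/well) at 37 degree Celsius for 48 or 72 hr. ATP-dependent luminescence (CellTiter-Glo) then reported remaining viable cells.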
# FLuc inh = inhibitors of firefly (Photinus pyralis) luciferase; purified P. pyralis luciferase, luminescence, biochemical; P08659; Potency, µM (series often up to 115 µM), usual class: inhibitors; 2.5% of 76,000 active; also: nearly all actives have a fitted effect of over 65% in size
#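 Purified 10nM P. pyralis luciferase with 10uM D-luciferin and 10uM ATP in 50mM Tris acetate pH 7.5, 10mM Mg acetate, 0.01% Tween-20, 0.05% BSA. qHTS titration; luminescence read by CCD imager.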
# * = called active by the depositor; i = inactive; u = inconclusive; x = no result given; ! = not confirmed by another sample; [ ] = another dose, or the depositor's remark. Unless noted, calls follow the shape of the dose curve; as a rule, active = well fitted curve in the direction sought with a large enough effect; inconclusive = small, poorly fitted or top-dose-only effect, or another doubt; inactive = no such curve, though single readings can be large; an effect the other way counts as inactive or inconclusive. % is scaled to controls: 0 for no effect and ±100 for the full control effect; potency is read from the fitted curve at half-maximal effect.
SMILES,3T3 cytotox,hNpr1 antagonist,HEK cytotox,FLuc inh
Cc1nn(C)c(C)c1S(=O)(=O)N1CCC2(CC1)c1[nH]c3ccccc3c1CCN2C,-17.6%,2.6%,89.1µM*,i
COc1ccc(CC(=O)N2CCC(Oc3nccnc3N(C)C)C2)cc1 (stereo unspecified),i,5.9%,-14.4%,u
Cc1nc(CN2C(=O)OC3(CCN(C(=O)c4ccnn4C)CC3)C2(C)c2ccccc2)cs1 (stereo unspecified),31.6µM*,-0.1%,2.3%,i
O=c1n(-c2ccc(C(F)(F)F)cc2)nc2n1CCN(Cc1cccc3ccccc13)C2,u,-19.3%,28.2µM*!,i
CO[C@H]1C(=O)N(C(C)C)[C@H]1C1CCN(C(=O)Cn2nc(C(F)(F)F)cc2C)CC1,i,6.4%,i,35.5µM*
Fc1ccc2c(c1)nc1n2[C@@H](CNCc2c[nH]c3ccccc23)COC1,u,-22.2%[70.6 µM],u,i
CN(C)Cc1cc(C[C@@H]2C[C@H](NCc3ccccc3O)C2(C)C)no1,u,-1.0%[70.6 µM],56.2µM*,i
C[S+](=O)([O-])N1CCC(Cn2ccc3c(N4CCOCC4)nc(-c4cccc5[nH]ncc45)cc32)CC1,10µM*,-16.9%,u,i
COc1ccc(-c2cn(C)c(=O)n3cc(CN4CC[S+](=O)([O-])CC4)nc23)cc1OC,u,3.4%[70.6 µM],-10.6%[172 µM],i
Cc1oc(-c2cccc(C(F)(F)F)c2)nc1CN1CCCC(CO)C1 (stereo unspecified),-26.8%,1.5%,u,i
CN(CC[C@H]1CN(C(=O)c2ccc(C(F)(F)F)cc2)CC[C@H]1CC(=O)O)c1ccccc1,35.5µM*,3.3%,-0.3%,i
CS(=O)(=O)Nc1ccc(C2(C(=O)NCc3ccccc3Cl)CCCCC2)cc1,35.5µM*,-17.8%,u,i
NC(=O)c1cccc(-c2cc(-c3cccnc3)c3cncn3c2)c1,u,-13.9%[70.6 µM],u,i
Cc1nn(-c2ccc(C(C)C)cc2)c(C)c1[C@@H]1C=C[C@@H](NC(=S)NC2CCCCC2)C1,u,-14.1%,u,10µM*
O=C(Nc1ccccc1F)N1CC2CCC(C1)N2Cc1ccc(-c2cccs2)cc1,i,x,i,x
COc1ccc(-c2noc([C@@H]3Cc4nc[nH]c4CN3C(=O)c3ccc(F)cc3)n2)cc1,u,-10.5%[70.6 µM],u,u
Fc1ccccc1-c1noc(-c2nc(-c3ccncc3)no2)n1,i,-14.8%,6.1%,i
CCc1ccc(CNC(=O)c2cc3c(N4CCCC4)nc(C)cn3n2)cc1,u,12.7%,u,i
COc1ncccc1CNC[C@H]1Cn2c(-c3ccc(Cl)cc3)cnc2CO1,89.1µM*,-24.4%[70.6 µM],u,i
Cc1ccc(-c2cn(C3CCN(C(=O)c4ccc(Cl)cc4)CC3)c(=O)[nH]2)cc1,u,x,-41.9%,x
COc1ccccc1-c1ccnc(N[C@H]2CO[C@H]3[C@@H]2OC[C@@H]3NS(=O)(=O)c2cccc3cccnc23)n1,-23.3%,5.5%,-19.4%,i
O=C(CC1=C2CCCCC2NC1=O)NCC1CCN(Cc2cccc(F)c2)CC1 (stereo unspecified),-6.7%,-3.4%,-10.2%,i
CC1CCN(C(=O)C[C@@H]2c3nc(NC(=O)c4ccc(F)cc4)sc3C[C@@H]3[C@](C)(CO)[C@H](O)CC[C@]32C)CC1,79.4µM*,-0.5%,u,i
CC(C)(C)c1ccc(-c2cc(C[C@H]3CNCC[C@H]3CC(=O)NC3CCCCC3)no2)cc1,20µM*,-11.9%,12.6µM*,i
CNC(=O)Nc1ccc(C)n(CC(=O)N2CCN(c3ccccc3OC)CC2)c1=O,i,5.2%,3.7%,i
SMILES,3T3 cytotox,hNpr1 antagonist,HEK cytotox,FLuc inh
O=C1NCCCCCCN(S(=O)(=O)c2ccccc2)[C@H]2C[C@H](c3nc(-c4cccnc4)no3)C[C@@H]12,-22.6%,-8.2%,-4.2%,i
COc1ccc(Nc2cnc3ccc(-c4ccc(OC)c(OC)c4)nn23)cn1,31.6µM*,1.3%[70.6 µM],63.1µM*,u
COCCc1noc([C@@H]2CN(Cc3ccc4c(c3)CCO4)C[C@H]2CO)n1,-17.9%,-1.2%,-21.1%,i
CS(=O)(=O)N1CCN(c2ccc3nnc(C4CC4)n3n2)CC1,-12.1%[138 µM],x,-0.7%[172 µM],x
O=C(NCc1ccccc1)C1CCCN(C2CCN(C(=O)C3CCC3)CC2)C1 (stereo unspecified),i,15.7%,-1.7%,i
Cc1cccc(OCCc2noc(C3CCCCN3)n2)c1 (stereo unspecified),-14.9%,-10.8%,-14.4%,i
COc1cccc(-c2cc3c(=O)n(CCNC(=O)c4c(F)cccc4F)ccn3n2)c1,-23.4%,-12.9%,1.4%,7.94µM*
O=C(c1ccc2c(c1)OCO2)N1CCC(n2cc(-c3nc(-c4ccccc4)no3)nn2)C1 (stereo unspecified),-42.9%,12.6µM*,u,u
COc1ccc(N(C)C(=O)c2c(C)oc3c2CN(Cc2ccc(F)cc2)CC3)cc1,u,-13.5%,u,u
O=C1c2c(nc(COc3ccccc3)n2Cc2ccccc2)NCCN1Cc1ccccc1,31.6µM*,u,35.5µM*,i
COc1cccc(-c2ccc(CN3CCCC(NC(=O)Cc4ccccn4)C3)cc2)c1 (stereo unspecified),u,x,39.8µM*,x
NCc1ccccc1-c1cc(F)cc(F)c1,-11.1%[138 µM],x,-17.5%[172 µM],x
Cc1noc([C@H]2CCN(Cc3cc(F)cc(F)c3)C[C@H]2NC(=O)C2CC2)n1,u,1.4%,28.2µM*,i
Cn1c(=O)n([C@H]2CCCN(C(=O)c3cccnc3)C2)c2ncccc21,-17.4%,x,-9.1%,x
O=C(N1CCOCC1)N1CCN(c2ccc3nnc(C4CC4)n3n2)CC1,-28.6%,x,-2.6%,x
Cc1ccc(Nc2ccnc(N3CCC(C(=O)NCc4ccc5c(c4)OCO5)CC3)n2)cc1,17.8µM*,x,u,x
O=C1COc2ccc(-c3ccsc3)nc2CN1Cc1ccccc1,u,-24.8%[70.6 µM],100µM*,i
O=c1cc(N2CCOCC2)oc2c(-c3ccncc3)nccc12,22.4µM*,-0.2%[70.6 µM],u,i
COc1cccc(CNC(=O)c2ccc3c(c2)CC(=O)N3Cc2cccc(F)c2)c1OC,u,1.1%,u,u
CCOC(=O)c1ccc(N2CCN(C(=O)C3=CC(C)(C)COc4ccc(OC)cc43)CC2)cc1,u,x,35.5µM*,x
Cc1nn(C)cc1CN1CCC(O)(c2ccccc2)[C@H](N2CCCC2)C1 (stereo partly specified),u,0.6%,-25.1%,i
CNC1CCCc2ccccc21 (stereo unspecified),i,x,i,x
CNC(=O)c1cc(C)nc2onc(C3CCCN(C(=O)N(C)C)C3)c12 (stereo unspecified),i,x,-5.7%,x
O=[S+]([O-])(NC1CCN(Cc2ccc(-c3ccsc3)cc2)C1)c1cccs1 (stereo unspecified),35.5µM*,x,39.8µM*,x
COc1cccc(-c2cc(C(=O)NCCc3ccc(F)cc3)c3cnn(C)c3n2)c1,-20.2%,x,u,x

# Compound activity as filed in PubChem BioAssay.
